From PubChem BioAssay AID1159580 (chemical genetic matrix, 2015)
Where “and” joins values, the source holds several entries; their conditions need not be identical. Equal values may be shown once. Hit rate of the full screen: of about 5,500 compounds, about 2,000 (36%) were called active. About 18% were inconclusive and are not listed. Rule as the data show it: active = normalized growth mostly below about 0.91 (no sharp cut-off); inconclusive = no clear call, values can overlap the other calls; inactive = mostly above about 0.92. The list shows a part of the results.

Test: chemical genetic growth profiling, strain panel (AID 1159580);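 also: tested at 20 µM; growth read once vehicle control cultures reached saturation at 30 °C; 1 = growth at the plate median or of vehicle wells; lower values mean less growth of the strain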
Conditions: growth OD

Measured: normalized growth

CC(C)C1=CC2=CCC3[C@](C)(CCC[C@]3(C)C(=O)O)C2CC1 (stereo not given in full)
active: S. cerevisiae deletion strains, locus YDR162C, strain NBP2, stronger effect = lower value 0.724 | S. cerevisiae deletion strains, locus YHR079C, strain IRE1, stronger effect = lower value 0.851 | S. cerevisiae deletion strains, locus YLR039C, strain RIC1, stronger effect = lower value 0.637 | S. cerevisiae deletion strains, locus YLR262C, strain YPT6, stronger effect = lower value 0.542 | S. cerevisiae deletion strains, locus YLR418C, strain cdc73, stronger effect = lower value 0.781 | S. cerevisiae deletion strains, locus YMR307W, strain GAS1, stronger effect = lower value 0.502 | S. cerevisiae deletion strains, locus YOR184W, strain ser1, stronger effect = lower value 0.801 | S. cerevisiae deletion strains, locus YOR231W, strain MKK1, stronger effect = lower value 0.859 | S. cerevisiae deletion strains, locus YPL256C, strain CLN2, stronger effect = lower value 0.824
0.996 (inactive) and 0.843 (active): S. cerevisiae deletion strains, locus YHR030C, strain SLT2, stronger effect = lower value
0.782 (active) and 0.89 (inactive): S. cerevisiae deletion strains, locus YJL095W, strain BCK1, stronger effect = lower value
inactive: S. cerevisiae deletion strains, locus YAL013W, strain DEP1, stronger effect = lower value 0.957 | S. cerevisiae deletion strains, locus YBR021W, strain FUR4, stronger effect = lower value 1.03 | S. cerevisiae deletion strains, locus YBR229C, strain ROT2, stronger effect = lower value 0.935 | S. cerevisiae deletion strains, locus YCL029C, strain bik1, stronger effect = lower value 0.995 | S. cerevisiae deletion strains, locus YDL035C, strain GPR1, stronger effect = lower value 0.918 | S. cerevisiae deletion strains, locus YDL074C, strain BRE1, stronger effect = lower value 0.923 | S. cerevisiae deletion strains, locus YDL101C, strain DUN1, stronger effect = lower value 0.946 | S. cerevisiae deletion strains, locus YDL134C, strain PPH21, stronger effect = lower value 0.935 | S. cerevisiae deletion strains, locus YDL185W, strain tfp1, stronger effect = lower value 0.975 | S. cerevisiae deletion strains, locus YDL192W, strain arf1, stronger effect = lower value 0.939 | S. cerevisiae deletion strains, locus YDR101C, strain arx1, stronger effect = lower value 1.05 | S. cerevisiae deletion strains, locus YDR150W, strain NUM1, stronger effect = lower value 0.981 | S. cerevisiae deletion strains, locus YDR318W, strain mcm21, stronger effect = lower value 0.925 | S. cerevisiae deletion strains, locus YDR388W, stronger effect = lower value 0.981 | S. cerevisiae deletion strains, locus YDR502C, strain sam2, stronger effect = lower value 0.952 | S. cerevisiae deletion strains, locus YEL061C, strain CIN8, stronger effect = lower value 0.97 | S. cerevisiae deletion strains, locus YER110C, stronger effect = lower value 0.99 | S. cerevisiae deletion strains, locus YER155C, strain BEM2, stronger effect = lower value 1.02 | S. cerevisiae deletion strains, locus YER167W, strain BCK2, stronger effect = lower value 0.994 | S. cerevisiae deletion strains, locus YGL078C, strain dbp3, stronger effect = lower value 0.978 | S. cerevisiae deletion strains, locus YGL086W, strain mad1, stronger effect = lower value 1.02 | S. cerevisiae deletion strains, locus YGL248W, strain PDE1, stronger effect = lower value 0.928 | S. cerevisiae deletion strains, locus YGR135W, strain pre9, stronger effect = lower value 0.94 | S. cerevisiae deletion strains, locus YGR252W, strain gcn5, stronger effect = lower value 0.986 | S. cerevisiae deletion strains, locus YHR079C, strain IRE1 (second series), stronger effect = lower value 0.974 | S. cerevisiae deletion strains, locus YHR094C, strain hxt1, stronger effect = lower value 0.976 | S. cerevisiae deletion strains, locus YHR129C, strain ARP1, stronger effect = lower value 0.967 | S. cerevisiae deletion strains, locus YHR200W, strain rpn10, stronger effect = lower value 0.995 | S. cerevisiae deletion strains, locus YIL066C, strain RNR3, stronger effect = lower value 0.937 | S. cerevisiae deletion strains, locus YIL073C, strain SPO22, stronger effect = lower value 0.902 | S. cerevisiae deletion strains, locus YIL125W, strain kgd1, stronger effect = lower value 1 | S. cerevisiae deletion strains, locus YIR030C, strain dcg1, stronger effect = lower value 0.974 | S. cerevisiae deletion strains, locus YJL134W, strain LCB3, stronger effect = lower value 0.977 | S. cerevisiae deletion strains, locus YJL168C, strain set2, stronger effect = lower value 0.977 | S. cerevisiae deletion strains, locus YJL187C, strain SWE1 (second series), stronger effect = lower value 0.96 | S. cerevisiae deletion strains, locus YJR043C, strain POL32, stronger effect = lower value 1.02 | S. cerevisiae deletion strains, locus YJR066W, strain TOR1, stronger effect = lower value 0.857 | S. cerevisiae deletion strains, locus YKL009W, strain mrt4, stronger effect = lower value 0.958 | S. cerevisiae deletion strains, locus YKL068W, stronger effect = lower value 0.971 | S. cerevisiae deletion strains, locus YKL085W, strain MDH1 (second series), stronger effect = lower value 0.966 | S. cerevisiae deletion strains, locus YKL085W, strain MDH1, stronger effect = lower value 0.966 | S. cerevisiae deletion strains, locus YKL190W, strain CNB1, stronger effect = lower value 0.958 | S. cerevisiae deletion strains, locus YKR001C, strain vps1, stronger effect = lower value 1.01 | S. cerevisiae deletion strains, locus YLR058C, strain SHM2, stronger effect = lower value 0.944 | S. cerevisiae deletion strains, locus YLR102C, strain apc9, stronger effect = lower value 0.985 | S. cerevisiae deletion strains, locus YLR113W, strain HOG1, stronger effect = lower value 0.859 | S. cerevisiae deletion strains, locus YLR268W, strain sec22, stronger effect = lower value 1.01 | S. cerevisiae deletion strains, locus YLR330W, strain CHS5, stronger effect = lower value 0.984 | S. cerevisiae deletion strains, locus YLR342W, strain FKS1 (second series), stronger effect = lower value 0.859 | S. cerevisiae deletion strains, locus YLR371W, strain rom2, stronger effect = lower value 0.992 | S. cerevisiae deletion strains, locus YML016C, strain PPZ1, stronger effect = lower value 0.966 | S. cerevisiae deletion strains, locus YML032C, strain rad52, stronger effect = lower value 0.949 | S. cerevisiae deletion strains, locus YML124C, strain tub3, stronger effect = lower value 0.979 | S. cerevisiae deletion strains, locus YMR078C, strain ctf18, stronger effect = lower value 0.974 | S. cerevisiae deletion strains, locus YMR223W, strain ubp8, stronger effect = lower value 0.923 | S. cerevisiae deletion strains, locus YNL067W, strain RPL9B, stronger effect = lower value 0.972 | S. cerevisiae deletion strains, locus YNL153C, strain GIM3, stronger effect = lower value 0.967 | S. cerevisiae deletion strains, locus YNL183C, strain NPR1, stronger effect = lower value 0.894 | S. cerevisiae deletion strains, locus YNL233W, strain BNI4, stronger effect = lower value 0.987 | S. cerevisiae deletion strains, locus YNL250W, strain rad50, stronger effect = lower value 0.963 | S. cerevisiae deletion strains, locus YNL271C, strain bni1, stronger effect = lower value 0.963 | S. cerevisiae deletion strains, locus YNL298W, strain CLA4, stronger effect = lower value 0.995 | S. cerevisiae deletion strains, locus YNL307C, strain MCK1, stronger effect = lower value 0.945 | S. cerevisiae deletion strains, locus YNR052C, strain pop2, stronger effect = lower value 0.95 | S. cerevisiae deletion strains, locus YOL006C, strain TOP1, stronger effect = lower value 0.937 | S. cerevisiae deletion strains, locus YOL012C, strain htz1 1.21 | S. cerevisiae deletion strains, locus YOL147C, strain pex11, stronger effect = lower value 0.987 | S. cerevisiae deletion strains, locus YOR061W, strain CKA2, stronger effect = lower value 0.921 | S. cerevisiae deletion strains, locus YOR069W, strain VPS5, stronger effect = lower value 0.972 | S. cerevisiae deletion strains, locus YOR136W, strain idh2, stronger effect = lower value 0.999 | S. cerevisiae deletion strains, locus YOR144C, strain elg1, stronger effect = lower value 0.982 | S. cerevisiae deletion strains, locus YOR316C, strain cot1, stronger effect = lower value 0.979 | S. cerevisiae deletion strains, locus YPL241C, strain CIN2, stronger effect = lower value 0.967 | S. cerevisiae deletion strains, locus YPR119W, strain clb2, stronger effect = lower value 0.977 | S. cerevisiae deletion strains, locus YPR141C, strain kar3, stronger effect = lower value 0.958 | S. cerevisiae deletion strains, locus YPR163C, strain tif3, stronger effect = lower value 0.976 | S. cerevisiae deletion strains, locus YPR167C, strain met16, stronger effect = lower value 0.98 | S. cerevisiae deletion strains, strain wtn01, stronger effect = lower value 1.06 | S. cerevisiae strains, strain wild type, stronger effect = lower value 0.962
